# ChEMBL document CHEMBL3988442, “University of Dundee, Small-Polar-MMV Screening Library” (2021)
# About 13,000 (27%) of roughly 48,000 compounds showed an effect of 50% or more. The list shows a part of the results.
# Test system: Wolbachia pipientis
# Test: Anti-Wolbachia Cell-Based Screen
# Assay type: functional
# Set-up: scale not given: in the data most compounds retested in dose-response had high values
# Details: 5 µM
row,Structure (SMILES),Percent Effect [%]
1,Cc1nccn1-c1cccc(C2CCCN(C3CCCCC3)C2)n1 (stereo not given),-27.27
2,CCOc1nnc(CN(CC)CC(=O)Nc2c(F)cccc2F)s1,97.11
3,COc1ccc(F)cc1S(=O)(=O)N1CCN(CCn2ccnc2)CC1,123.5
4,COc1ccc(N(C(=O)c2ccc(C)nc2)C(C)C)cc1F,-11.04
5,Cl.NC(=O)CCc1cccc(C2CCNCC2)n1,115.3
6,CC(=O)N1CCCC1c1cncc(Oc2ccc(F)cc2)n1 (stereo not given),97.95
7,Cc1n[nH]cc1CNC(C(=O)N1CCOCC1)c1ccccc1 (stereo not given),6.045
8,Cc1ccc(-c2cnc3n2CCN(C)C32CCN(CC3CC3)CC2)cc1.O=C(O)C(F)(F)F.O=C(O)C(F)(F)F.O=C(O)C(F)(F)F,0.5048
9,COc1cc(NC2CCCN(c3ncccn3)C2)cc(OC)c1 (stereo not given),107.2
10,CN(C)C1CC2(CCN(C(=O)C3(C#N)CC3)CC2)c2ccccc21.O=C(O)C(F)(F)F (stereo not given),5.959
11,O=C(c1cncc(Br)c1)N1CCC(O)(Cn2ccc3ccncc32)CC1,-1.363
12,O=C(CN1CCCC(c2ccn[nH]2)C1)Nc1nncs1 (stereo not given),12
13,O[C@]12CC[C@H](CC1)N(Cc1ccc(F)cc1)C2CN1CCOCC1 (stereo not given in full),104
14,O=C(NCCC(=O)N1CCCc2ccccc21)c1ccc(F)cc1F,138.5
15,Fc1cc(CNCc2ccc3c(c2)CCO3)ccc1N1CCOCC1,14.1
16,CCCC(=O)N(C)Cc1nc(N2CCCC2)ncc1-c1ccncc1.Cl,137.6
17,CCc1nc(C#N)c(N2CCC(c3nc(-c4ccccc4)no3)CC2)o1,-18.26
18,O=C(c1cccnc1O)N(Cc1cccs1)CC1CCCO1 (stereo not given),-28.97
19,c1cnc2nc(N3CCCC3c3nnc4n3CCCCC4)ccc2n1 (stereo not given),123.3
20,CCOCC1CN(Cc2cccc(C#N)c2)Cc2nccn2C1.O=C(O)C(F)(F)F (stereo not given),5.676
21,Cn1cccc1C(=O)N1CCO[C@@H]2CN(Cc3nccs3)C[C@@H]2C1.O=C(O)C(F)(F)F,127.2
22,CCn1nc2c(cc1=O)CN(CC(=O)N(C)c1nccs1)CC2,-28.1
23,CN1CCN(C2CCN(c3cnc4ccccc4n3)CC2)C1=O,19.91
24,CC(C)c1nnc2n1CCN(C(=O)c1ccnc(N(C)C)c1)C2,-1.642

row,Structure (SMILES),Percent Effect [%]
1,CC(C)n1cnc2c(N3CCCC3)nc(C3CCNCC3)cc21.Cl.Cl,-3.823
2,CN(C)C(C(=O)NCC1(N(C)C)CCOCC1)c1ccccc1F (stereo not given),-12.63
3,CC1CN(S(=O)(=O)c2cc(S(C)(=O)=O)ccc2Br)c2cccnc2O1 (stereo not given),-14.61
4,O=C(CCn1cncn1)N1CC[C@@H](c2ccc3ccccc3c2)[C@H](O)C1,2.781
5,CC(C)OCC(=O)Nc1ccc(Oc2ccc3c(c2)OCO3)nc1,77.43
6,CCN(CC)S(=O)(=O)NCc1ccc(-c2ccc(C(N)=O)c(C)n2)cc1,82.68
7,CNC(=O)C1(N2CCC[C@H]2C(=O)NC2CC2)CCCCC1.Cl,-3.847
8,Cc1ccc(C(=O)N2CCc3ncnc(C)c3CC2)cc1F,4.805
9,CN(C)C(=O)N1CCN(Cc2nnc(C(C)(C)C)o2)CC1,5.287
10,CN(C)c1ccc(NC(=O)NCc2ccc(Cl)s2)cn1,9.088
11,O=C(O)[C@@H]1CN(Cc2cc3c(cc2Cl)OCO3)C[C@H]1C1CC1,-1.718
12,CC(C)c1nc2c(n1C)CCN(CC(=O)Nc1ccnn1C(C)C)C2,120.4
13,Cc1nccc(CNS(=O)(=O)N(C)Cc2ccc(Cl)cc2)n1,-3.155
14,Cn1cc(N2C(=O)CC[C@@H]3[C@H]2CCN3Cc2cccc(C#N)c2)cn1.O=C(O)C(F)(F)F.O=C(O)C(F)(F)F,96.87
15,CCN1CCOCC12CCN(C(=O)C1CCC1)CC2.O=C(O)C(F)(F)F,107.9
16,c1ccc(-c2nnc([C@H]3CCN(C4CCOCC4)C3)o2)cc1,-19.45
17,CCC[C@H]1CN(c2nc(CO)cs2)C[C@@H]1NC(=O)C1CCC1,94.3
18,CN1CC2(CCN(Cc3cc(Cl)ccc3OCC(=O)O)CC2)OC1=O,-19.61
19,O=C1OC2(CCN(CC3CCCO3)CC2)CN1CCc1ccccc1 (stereo not given),4.853
20,C=Cn1ncc(CN2CCc3nc(-c4ccncc4)nc(O)c3C2)c1C,95.82
21,Cn1ccc(NC(=O)CN2CCC(Oc3cnccn3)CC2)n1,107.4
22,Cc1nc(O)ccc1C(=O)N1CCCC1c1nc(-c2ccccc2)n[nH]1 (stereo not given),-6.533
23,O=S(=O)(NCC1CCOc2ccccc2C1)N1CCOCC1 (stereo not given),11.66
24,O=C(O)c1coc(COc2cccc3cnccc23)n1,-2.104

row,Structure (SMILES),Percent Effect [%]
1,Cc1ccc(S(=O)(=O)N2CCOc3ccccc32)cc1C(N)=O,5.411
2,O=C1N(Cc2cccc(F)c2F)CCCC1(O)CN1CCCOCC1 (stereo not given),-6.352
3,Cc1ccn(CC(=O)N2CC[C@@H](c3ccc4ccccc4c3)[C@H](O)C2)n1,0.6829
4,COC(=O)c1ccc2ccn(CC3CCNC3)c(=O)c2c1 (stereo not given),-6.108
5,Cc1ccc(CNCc2cccc3cn[nH]c23)c(OC2CCOC2)c1 (stereo not given),1.328
6,Cn1cc(CNCC2Cn3nnc(-c4ccccc4)c3CO2)cn1 (stereo not given),-12.32
7,CCNC(=O)c1cc(OC)c2cc(F)cc(C)c2n1,114.2
8,COCC1c2nnn(CC3CC3)c2CCN1C(=O)Cc1cccs1 (stereo not given),9.028
9,CC(CNc1cncc(-n2cccn2)n1)N(C)c1ccccc1 (stereo not given),0.6159
10,Cc1nn(C)c(N2CCOCC2)c1CNC(C)c1ccco1 (stereo not given),-14.65
11,CCC(Nc1ccc(CCN2CCOCC2)cc1)C(N)=O (stereo not given),92.12
12,O=C(NC1CC1)C1CCN(c2cccc(C(F)(F)F)n2)CC1,-5.657
13,Cc1nc(C)n(C2CCCN(C(=O)Cc3cn4ccccc4n3)C2)n1 (stereo not given),141.6
14,Cc1nc(CN2CCCC(NCCc3ccccc3Cl)C2)no1 (stereo not given),-3.863
15,CCn1nc(C)c(CNC(=O)NCC(C)(O)c2ccsc2)c1C (stereo not given),-9.413
16,O=S1(=O)c2cccnc2OC(Cc2ccccc2)CN1CC1CC1 (stereo not given),92.92
17,CC(c1ccc(Cl)cc1)N1CCN(CCS(C)(=O)=O)CC1 (stereo not given),6.907
18,CC(C)(C(=O)NCCS(N)(=O)=O)c1cccc(Br)c1,-14.63
19,c1ccc(CCCN2CCCC2Cn2cncn2)cc1 (stereo not given),145.7
20,Cc1cc(C)nc(Nc2cc(C)nc(C3CCN(C(=O)CO)C3)n2)n1 (stereo not given),114
21,CC(=O)N1CCC(Oc2ccc(Cl)cn2)CC1,-4.055
22,COCc1cc(N2C[C@@H](C)[C@](O)(C3CC3)C2)ncn1,-1.024
23,CC(C)n1cnc(-c2nc(C(=O)N3CCN(C)CC3)c3ccccn23)c1,2.747
24,O=C(Nc1ccc(Cn2cccn2)cc1)N1CCC(CO)CC1,5.025

row,Structure (SMILES),Percent Effect [%]
1,O=C(NC1CC1)[C@H]1CN(Cc2ccc3c(c2)OCO3)C[C@H]2OCC[C@@H]12.O=C(O)C(F)(F)F,-14.17
2,Cl.NC(CC1CCCC1)c1ccccc1 (stereo not given),-1.351
3,Cc1cccc(C2(CNC(=O)CCNS(C)(=O)=O)CCCC2)c1,4.767
4,Cc1ccc(C(=O)Nc2ccn(CCC(N)=O)n2)cc1,10.52
5,O=C(NC1CC1)[C@@H]1CN(Cc2ccc3c(c2)OCO3)C[C@H]2OCC[C@H]21.O=C(O)C(F)(F)F,-3.513
6,Cc1nc(COCc2cnc3n2CCN(C2CCC2)C3C)cs1.O=C(O)C(F)(F)F (stereo not given),1.124
7,CCC(C)(CO)NC(=O)Nc1cc2c(cc1SC)OCCO2 (stereo not given),-5.152
8,O=C(c1ccnnc1)N1CCc2onc(CN3CCCC3)c2C1,-11.85
9,OCC(O)CSCc1cn(-c2ccc(Cl)cc2)nn1 (stereo not given),-1.714
10,O=C(CCc1nccs1)N1CCN(c2ccccc2F)CC1,-6.443
11,CCOc1ncccc1Cn1cc(-c2nccn2C)nn1,-13.21
12,O=C(c1cccc(Cl)c1F)N1CCOC2(CNCCOC2)C1 (stereo not given),-25.29
13,Cc1nc(CN2CCOC(c3nc(C(C)C)n[nH]3)C2)oc1C (stereo not given),-6.661
14,Cc1nnn2c1COCC(CNC(=O)c1ccnnc1)C2 (stereo not given),-2.264
15,CCOC(=O)C1CN(S(C)(=O)=O)Cc2ncn(CC)c21 (stereo not given),9.527
16,COCCn1cnnc1CN(C)c1nc(N)ncc1C,15.34
17,CSCCNC(=O)c1coc(COc2ccc3sc(C)nc3c2)n1,-17.64
18,O=C1[C@H]2CC[C@H](CN(S(=O)(=O)c3ccccc3)C2)N1Cc1cscn1,20.83
19,COc1ccc(C(=O)NCC(=O)N(Cc2ccsc2)C2CC2)cc1OC,-17.21
20,CC(=O)N1CCC(c2nnc3ccc(C(=O)NC(C)C)cn23)C1 (stereo not given),15.69
21,CN1CCC(NN2CCN(C)CC2)CC1,4.594
22,Cc1nn(C)c(C)c1C(=O)N1CCN(C(=O)CCC2CCCCC2)CC1,-21.72
23,COCC(=O)N1CCCC1c1cccc(Cc2ccccc2F)n1 (stereo not given),111
